In all, about 390,000 compounds went through this assay and about 35 (0.009%) were called active. Inconclusive results (about 6%) are left out. Calls follow the shape of the dose curve; as a rule, active = well fitted inhibition curve with a large enough effect in the polarisation, with a control signal flat (not every such curve was filed as active); inconclusive = small, poorly fitted or top-dose-only effect, or effect the other way, or a change in a side signal; inactive = no such curve, though single readings can be large or run the other way; the % refers to the polarisation. The sample as a whole holds a higher share of actives than the screen did.
The compounds below were run against Peptidyl-prolyl cis-trans isomerase NIMA-interacting 1 (Homo sapiens) (UniProt Q13526) (assay: qHTS Assay to Find Inhibitors of Pin1). Settings: Pin1 FP peptide displacement, HiFluor488, 10 min; series mostly up to 115 µM.
Source text: NIH Molecular Libraries Probe Production Network [MLPCN]
NIH Chemical Genomics Center [NCGC]
The unique chemical properties of Pro allow for the adoption of two completely distinct amide bond conformations (cis and trans). Peptidyl-prolyl cis/trans isomerases (PPIases) are evolutionary conserved enzymes that catalyze cis/trans isomerization of peptidyl-prolyl peptide bonds. Distinct from all other PPIases such as cyclophilins and FK506-binding proteins (FKBPs), Pin1 binds a subset of phos.Ser/Thr-Pro-containing proteins using its protein-targeting WW domain and isomerizes only specific phos.Ser/Thr-Pro bonds, which cannot be effectively catalyzed by other known PPIases.
Pin1-catalyzed conformational regulation can control a spectrum of activities of many key regulators in diverse cellular processes such as cell growth, genotoxic and other stress responses, immune response, germ cell development, neuronal differentiation and survival. Pin1 has emerged as a novel molecular timer that modulates its multiple targets at various steps of a given cellular process to synergistically control the amplitude and duration of a cellular response or process. Importantly, Pin1 is tightly regulated by multiple levels and its deregulation has an important role in a growing number of pathological conditions, including cancer, Alzheimer's disease, aging, asthma and microbial infection, providing a potentially new therapeutic option.
The goal of this screen is to find small-molecule inhibitors of Pin1 using a fluorescence polarization competition assay. A HiFluor-488-labeled peptide binds to the active site of Pin1 and can be displaced by compounds. Compounds were screened as a concentration-titration series that ranged from 57 uM to 0.7 nM.
NCGC Assay Protocol Summary:
Pin1 (0.6 uM) was dispensed into black, solid 1536-well plates at 2 uL/well in 10 mM HEPES (pH 7.5), 10 mM NaCl, 0.01% Tween20, 1 mM DTT, and 1% glycerol. Then, 23 nL of compounds or DMSO were delivered to each well using a pin tool. Two uL of Pin1-1b-HiFluor488 peptide (10 mM HEPES (pH 7.5), 10 mM NaCl, 0.01% Tween20, 1 mM DTT, and 1% glycerol, 0.02 uM Pin1-1b-HiFluor488) was then dispensed, and plates were incubated at room temperature for 10 min. The plates were measured on a ViewLux plate reader for fluorescence polarization signal using a 480/20 nM nm excitation filter and 540/25 nM nm S and P emission filters with a 20 second exposure. The %Activity was determined from the corrected fluorescence polarization values. Unlabeled Pin1-1c peptide was used as a control (3.5 mM two-fold serial; 20 uM final concentration) along with a 1x (0.3 uM) and 0x (no-enzyme) Pin1 enzyme control to normalize %Activity of identified inhibitors; 0x enzyme values corresponded to 100%Activity (full inhibition), while 1x Pin1 enzyme values were used to normalize 0%Activity (no inhibition).
Concentration-response curves were fitted to the signals arising from the resulting fluorescence polarization. The concentration-effect curves were then classified based on curve quality (r2), response magnitude and degree of measured activity, and compounds were subsequently categorized based on their curve class.
Keywords: Peptidyl prolyl isomerase, Pin1, fluorescence polarization, MLSMR, MLPCN, NIH Roadmap, qHTS, NCGC

Peptidyl-prolyl cis-trans isomerase NIMA-interacting 1 (Homo sapiens), sequence (Q13526 whole entry, looked up): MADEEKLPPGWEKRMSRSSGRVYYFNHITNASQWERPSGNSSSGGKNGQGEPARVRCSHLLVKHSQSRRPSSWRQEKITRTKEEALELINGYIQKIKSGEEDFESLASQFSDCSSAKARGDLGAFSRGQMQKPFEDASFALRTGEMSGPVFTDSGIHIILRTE

activity, negative = inhibition, inactive:
O=C(NCc1nnc(C(=O)Nc2ccc(C(F)(F)F)cc2Cl)o1)c1ccccc1, COC(=O)C(CC(C)C)NS(=O)(=O)c1cc(Br)ccc1Br (stereo not drawn), COc1cccc(C2c3c(ncn(-c4cccc(Br)c4)c3=N)Oc3ccc4ccccc4c32)c1 (stereo not drawn), Cc1cc2n(n1)C(c1cc(C(C)(C)C)c(O)cc1O)Nc1ccccc1-2 (stereo not drawn), CCCS(=O)(=O)N1CCC(n2c(C(F)(F)F)nc3cccnc32)CC1, CC(=O)OCC(NC(=O)C(Cc1ccccc1)NC(=O)OC(C)(C)C)C1OC(n2ccc(=O)[nH]c2=O)C(OC(C)=O)C1OC(C)=O (stereo not drawn), COc1ccc(C2Nc3ccccc3C(=O)N2Cc2ccco2)cc1COc1cccc(NC(C)=O)c1 (stereo not drawn), O=C(c1ccco1)n1nc(-c2ccc(Cl)cc2)nc1NCc1ccccc1, CC(=O)c1sc(N2C(=O)c3oc4ccccc4c(=O)c3C2c2ccc(C)cc2)nc1C (stereo not drawn), O=S1(=O)N=C(Oc2cccc(Br)c2)c2ccccc21, Cc1cccc(C(=O)NCCc2nc3ccccc3n2Cc2ccccc2Cl)c1, CCCOc1ccc(NC(=O)CC2C(=O)N(c3ccccc3)C(=O)N2Cc2ccco2)cc1 (stereo not drawn), CCCCN(C)CCCNC(=O)CN1N=C(c2ccc(OC)cc2)CCC1=O, Cc1ccc2[nH]c3c(=O)n(CC(=O)NC(C)C)ncc3c2c1, Cc1cc2c(s1)c1cnn(Cc3c(F)cccc3Cl)c(=O)c1n2C, COCCNS(=O)(=O)c1cc(-c2nn3c(C)nnc3c3ccccc23)ccc1C, COc1ccccc1Cc1nc2ccccc2nc1SCC(=O)N1CCCc2ccccc21, COc1cc(OC)c2c(c1C(CCN1CCCCC1)c1ccc(N(C)C)cc1)OC(=O)CC2c1ccc(N(C)C)cc1 (stereo not drawn), COc1cc(OC)c(NC(=O)c2nc(-c3ccncc3)no2)cc1Cl, CCc1nnc(SCc2c(F)cccc2Cl)c2cc3sccc3n12, Cc1ccc(Cn2c(=O)n(-c3ccc(C)cc3)c(=O)c3c2c2cc(C)ccc2n3C)cc1, COc1cc(F)c(S(=O)(=O)N2CCCN(S(=O)(=O)c3ccc(N)cc3)CC2)c(F)c1, CNC(=O)CN1C(=O)c2cccnc2Sc2ccccc21, Cc1noc(C)c1-c1ccc2ncnc(NCc3ccc(F)c(F)c3)c2c1, NC(=O)C1CCN(C(=O)c2cccc(NC(=O)c3nsc4ccccc34)c2)CC1, Cc1ccccc1CNC(=O)C(=O)NCC(c1cccs1)S(=O)(=O)c1cccs1 (stereo not drawn), CCCN(CCC)CCNC(=O)Cn1cnc2sc(C)c(S(=O)(=O)N3CCC(C)CC3)c2c1=O, O=[S+]([O-])(c1ccc(OC(F)(F)F)cc1)N1CCN([S+](=O)([O-])c2ccc3c(c2)OCCO3)CC1, OCCNc1ncnc2oc(-c3ccco3)c(-c3ccco3)c12, O=C(CNC(=O)c1ccc(Cl)c(C(F)(F)F)c1)OC(C(=O)Nc1cc(C(F)(F)F)ccc1Cl)c1ccccc1 (stereo not drawn), COc1ccc(C2/C=C\CN(Cc3ccco3)C(C)C(=O)N2Cc2ccc(F)cc2)cc1 (stereo not drawn), COc1ccc(CCC(=O)NCc2ccc3c(c2)CCN3C(=O)c2ccc(F)cc2)cc1, CCCc1cc(=O)n2[nH]c(NCc3ccc(CC)cc3)nc2n1, COc1ccc(-c2nc(=N)sn2-c2ccccc2)cc1, CCOc1ccc(NC(=O)C(=O)NCCc2csc3nc(-c4ccccc4F)nn23)cc1, Cc1ccc(-c2nc(=N)sn2Cc2ccccc2)cc1, COc1ccc(NC(=O)CCc2nnc3n(CC(C)C)c(=O)c4ccccc4n23)cc1OC, CC(C)c1ccc(NC(=O)C2CCN(c3nc(-c4ccc(C(C)C)cc4)no3)CC2)cc1, CCCC(=O)Nc1cc(C(=O)NCc2ccc(OC)cc2)ccc1S(=O)(=O)c1ccc(Cl)cc1, CCn1c(C)c(C)c2cc(C(=O)NCCc3cc(OC)ccc3OC)ccc21, CCOc1ccccc1NC(=O)Cn1c(=O)n(-c2cccc(C)c2)c(=O)c2c1c1cc(OC)ccc1n2C, CCCc1nn2c(=O)cc(COC(=O)c3ccc(NC(=O)C(C)Oc4ccccc4)cc3)nc2s1 (stereo not drawn), CCCCN(CC)CCCNC(=O)Cn1ncc2c([nH]c3ccc(C)cc32)c1=O
